Laboratory results from PubChem BioAssay (NCATS).
Records with an inconclusive call do not appear. A call without a number means that no potency is given here. The source made the active and inactive calls. Calls follow the shape of the dose curve; as a rule, active = well fitted curve in the direction sought with a large enough effect; inconclusive = small, poorly fitted or top-dose-only effect, or another doubt; inactive = no such curve, though single readings can be large; an effect the other way counts as inactive or inconclusive.

Biological target: Beta-2 adrenergic receptor (Homo sapiens) (UniProt P07550)
Sequence (P07550 whole entry, looked up): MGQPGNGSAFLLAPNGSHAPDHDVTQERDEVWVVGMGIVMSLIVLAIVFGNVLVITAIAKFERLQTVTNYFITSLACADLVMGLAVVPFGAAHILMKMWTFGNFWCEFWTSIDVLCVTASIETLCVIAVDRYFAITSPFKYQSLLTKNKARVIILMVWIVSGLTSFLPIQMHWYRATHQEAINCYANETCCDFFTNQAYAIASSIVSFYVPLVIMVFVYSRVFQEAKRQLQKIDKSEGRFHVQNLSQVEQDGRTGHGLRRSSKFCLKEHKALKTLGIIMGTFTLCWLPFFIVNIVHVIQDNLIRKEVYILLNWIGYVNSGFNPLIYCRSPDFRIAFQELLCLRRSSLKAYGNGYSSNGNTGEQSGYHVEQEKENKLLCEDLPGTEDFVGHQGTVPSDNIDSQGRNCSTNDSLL
Test: qHTS validation assay of beta-arrestin-biased ligands of beta2-adrenergic receptor (AID 485366)
Settings: cell-based beta-arrestin recruitment to ADRB2, qHTS; series mostly up to 46.1 µM
Outline: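 qHTS, Tango cells, 1500 cells/well, DMEM + 1% FBS. Cpd 18 hr at 37 degrees C. Luciferin/ATP/CoA detection mix, 15 min RT, luminescence read. %Activity from corrected signal; CRC fit, curve class.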

| SMILES | outcome |
| --- | --- |
| CC(=O)N[C@@H](CS)C(=O)O | inactive |
| COC(=O)[C@@H]1[C@H]2C[C@H]3c4[nH]c5ccccc5c4CCN3C[C@@H]2CC[C@@H]1O | inactive |
| CCCNC(=O)NS(=O)(=O)c1ccc(Cl)cc1 | inactive |
| CC(=O)c1ccc(S(=O)(=O)NC(=O)NC2CCCCC2)cc1 | inactive |
| Clc1ccc(Cn2c(CN3CCCC3)nc3ccccc32)cc1 | inactive |
| O=C(O)CCc1nc(-c2ccccc2)c(-c2ccccc2)o1 | inactive |
| CC(C)NCC(O)COc1cccc2[nH]ccc12 (centres undefined) | inactive |
| O=C1NCC2(CCN(CCc3ccccc3)CC2)O1 | inactive |
| CC(=O)CCCCn1c(=O)c2c(ncn2C)n(C)c1=O | inactive |
| CN(C)CCC(c1ccccc1)c1ccccn1 (centres undefined) | inactive |
| CC(C)OC(=O)C(C)(C)Oc1ccc(C(=O)c2ccc(Cl)cc2)cc1 | inactive |
| O=c1c(-c2ccc(O)cc2)coc2cc(O)ccc12 | inactive |
| CCN(CC)C(=O)c1ccc(O)c(OC)c1 | inactive |
| CCN1CCC[C@H]1CNC(=O)c1cc(S(N)(=O)=O)ccc1OC | inactive |
| NC(N)=Nc1nc(CSCC/C(N)=N/S(N)(=O)=O)cs1 | inactive |
| Cc1cccc(C)c1OCC(C)N (centres undefined) | inactive |
| O=C1NC(=O)C(c2ccccc2)(c2ccccc2)N1 | inactive |
| C[N+](C)(C)CCCCCC[N+](C)(C)C | inactive |
| CCN(CC)CCOC(=O)c1ccc(N)cc1 | inactive |
| NCCS | inactive |
| COc1ccccc1N1CCN(CCCNc2cc(=O)n(C)c(=O)n2C)CC1 | inactive |
| CCCCC1C(=O)N(c2ccccc2)N(c2ccccc2)C1=O | inactive |

Tested on: not listed separately
Test: Quantitative high throughput screen for delayed death inhibitors of the malarial parasite plastid, 96 hour incubation (AID 488745); also: nearly all actives have a fitted effect of over 70% in size
Settings: Plasmodium falciparum growth; series mostly up to 28.7 µM
Outline: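 Decreased firefly luciferase luminescence indicates inhibited growth of reporter-integrated P. falciparum after two generations (96 h, 37 C, 5% CO2). Infected erythrocytes at 0.1% parasitemia, 2% hematocrit, in Albumax-supplemented RPMI 1640.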

| SMILES | Potency |
| --- | --- |
| CC(=O)N[C@@H](CS)C(=O)O | inactive |
| COC(=O)[C@@H]1[C@H]2C[C@H]3c4[nH]c5ccccc5c4CCN3C[C@@H]2CC[C@@H]1O | inactive |
| CCCNC(=O)NS(=O)(=O)c1ccc(Cl)cc1 | inactive |
| CC(=O)c1ccc(S(=O)(=O)NC(=O)NC2CCCCC2)cc1 | inactive |
| O=C(O)CCc1nc(-c2ccccc2)c(-c2ccccc2)o1 | inactive |
| CC(C)NCC(O)COc1cccc2[nH]ccc12 (centres undefined) | inactive |
| O=C1NCC2(CCN(CCc3ccccc3)CC2)O1 | inactive |
| CC(=O)CCCCn1c(=O)c2c(ncn2C)n(C)c1=O | inactive |
| CN(C)CCC(c1ccccc1)c1ccccn1 (centres undefined) | inactive |
| CCN(CC)C(=O)c1ccc(O)c(OC)c1 | inactive |
| CCN1CCC[C@H]1CNC(=O)c1cc(S(N)(=O)=O)ccc1OC | inactive |
| NC(N)=Nc1nc(CSCC/C(N)=N/S(N)(=O)=O)cs1 | inactive |
| Cc1cccc(C)c1OCC(C)N (centres undefined) | inactive |
| O=C1NC(=O)C(c2ccccc2)(c2ccccc2)N1 | inactive |
| C[N+](C)(C)CCCCCC[N+](C)(C)C | inactive |
| CCN(CC)CCOC(=O)c1ccc(N)cc1 | inactive |
| NCCS | inactive |
